Measurements: PubChem BioAssay
The source made the active and inactive calls.

Experiments:
[1] = tested on: PRMT1 (protein arginine N-methyltransferase 1); test: PRMT1 binders on small-molecule microarrays, primary screen, biochemical, small-molecule microarray, 635 nm fluorescence (AID 1088); conditions: small-molecule microarray binding, higher = more signal;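 also: binding of Prmt1 protein to compounds spotted on small-molecule microarray slides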
[2] = yeast growth modulation, basal conditions, primary screen, YJM789 clinical isolate, OD600, 24 h (AID 1089);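 also: growth of clinical yeast isolate S. cerevisiae YJM 789 seeded 1000 cells per well; test concentration not given here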; conditions: S. cerevisiae YJM789 growth, higher = more signal, called active from +8 up or from −8 down
[3] = fission yeast growth modulation, primary screen, strain 972, OD600, 24 h, no modulator (AID 1090);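 also: basal condition with compound alone and no growth modifier present; test concentration not given here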; conditions: S. pombe 972 growth, higher = more signal, called active from +8 up or from −8 down
[4] = S. cerevisiae growth modulation with rapamycin, primary screen, strain BY4716, OD600, 96 h (AID 1091); conditions: higher = more signal, called active from +8 up or from −8 down; also: test concentration not given here
[5] = molecular target: Torsin-1A-interacting protein 2 (Homo sapiens) (UniProt Q8NFQ8); test: LULL1 binders on small-molecule microarray, primary screen, cell lysate, human LULL1 lysate, 635/667 nm fluorescence (AID 1092); conditions: hLULL1 lysate binding, 635 nm fluorescence, higher = more signal;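 also: probe is lysate of COS7 cells overexpressing human LULL1; score merges per-feature 667 nm fluorescence with signal-to-noise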
Torsin-1A-interacting protein 2 (Homo sapiens), sequence (Q8NFQ8 whole entry, looked up): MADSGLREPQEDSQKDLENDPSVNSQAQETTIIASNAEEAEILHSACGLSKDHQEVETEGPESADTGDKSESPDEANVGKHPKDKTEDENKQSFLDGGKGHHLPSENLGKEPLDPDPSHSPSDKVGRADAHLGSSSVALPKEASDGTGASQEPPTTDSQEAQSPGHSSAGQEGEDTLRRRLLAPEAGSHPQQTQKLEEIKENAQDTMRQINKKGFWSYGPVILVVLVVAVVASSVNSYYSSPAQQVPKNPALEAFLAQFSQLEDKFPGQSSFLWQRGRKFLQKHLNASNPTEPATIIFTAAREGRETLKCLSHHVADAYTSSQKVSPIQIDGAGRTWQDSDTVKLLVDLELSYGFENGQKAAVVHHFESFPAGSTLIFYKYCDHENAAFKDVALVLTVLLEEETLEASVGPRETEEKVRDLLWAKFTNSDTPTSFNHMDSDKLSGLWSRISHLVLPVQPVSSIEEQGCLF

[6] = E. coli growth modulation, two-sided OD650, primary screen, E. coli filamentation project, strain DRC41, 24 h (AID 1093); conditions: OD650, 24 h, higher = more signal, called active from +8 up or from −8 down;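 also: MC1000 strain lacking acrAB efflux and sulA so SOS filamentation is blocked; test concentration not given here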
[7] = small-molecule microarray binders of probe aLefty2, primary screen, biochemical, biotinylated probe, 635/667 nm fluorescence (AID 1094); conditions: higher = more signal;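 also: score merges spot fluorescence near 667 nm with spot signal-to-noise ratio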
[8] = tested on: Noggin (protein binding on small-molecule microarray); test: Noggin binders on small-molecule microarray, primary screen, biochemical, 635/667 nm fluorescence (AID 1095); conditions: 635 nm fluorescence, higher = more signal;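 also: score merges 667 nm feature fluorescence with signal to noise over triplicate slides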
[9] = molecular target: Neurogenic locus notch homolog protein 3 (Homo sapiens) (UniProt Q9UM47); test: NOTCH3 binders on small-molecule microarray, primary screen, biochemical, 635/667 nm fluorescence (AID 1096); conditions: NOTCH3 binding, 635 nm fluorescence, higher = more signal
Neurogenic locus notch homolog protein 3 (Homo sapiens), sequence (Q9UM47 whole entry, looked up): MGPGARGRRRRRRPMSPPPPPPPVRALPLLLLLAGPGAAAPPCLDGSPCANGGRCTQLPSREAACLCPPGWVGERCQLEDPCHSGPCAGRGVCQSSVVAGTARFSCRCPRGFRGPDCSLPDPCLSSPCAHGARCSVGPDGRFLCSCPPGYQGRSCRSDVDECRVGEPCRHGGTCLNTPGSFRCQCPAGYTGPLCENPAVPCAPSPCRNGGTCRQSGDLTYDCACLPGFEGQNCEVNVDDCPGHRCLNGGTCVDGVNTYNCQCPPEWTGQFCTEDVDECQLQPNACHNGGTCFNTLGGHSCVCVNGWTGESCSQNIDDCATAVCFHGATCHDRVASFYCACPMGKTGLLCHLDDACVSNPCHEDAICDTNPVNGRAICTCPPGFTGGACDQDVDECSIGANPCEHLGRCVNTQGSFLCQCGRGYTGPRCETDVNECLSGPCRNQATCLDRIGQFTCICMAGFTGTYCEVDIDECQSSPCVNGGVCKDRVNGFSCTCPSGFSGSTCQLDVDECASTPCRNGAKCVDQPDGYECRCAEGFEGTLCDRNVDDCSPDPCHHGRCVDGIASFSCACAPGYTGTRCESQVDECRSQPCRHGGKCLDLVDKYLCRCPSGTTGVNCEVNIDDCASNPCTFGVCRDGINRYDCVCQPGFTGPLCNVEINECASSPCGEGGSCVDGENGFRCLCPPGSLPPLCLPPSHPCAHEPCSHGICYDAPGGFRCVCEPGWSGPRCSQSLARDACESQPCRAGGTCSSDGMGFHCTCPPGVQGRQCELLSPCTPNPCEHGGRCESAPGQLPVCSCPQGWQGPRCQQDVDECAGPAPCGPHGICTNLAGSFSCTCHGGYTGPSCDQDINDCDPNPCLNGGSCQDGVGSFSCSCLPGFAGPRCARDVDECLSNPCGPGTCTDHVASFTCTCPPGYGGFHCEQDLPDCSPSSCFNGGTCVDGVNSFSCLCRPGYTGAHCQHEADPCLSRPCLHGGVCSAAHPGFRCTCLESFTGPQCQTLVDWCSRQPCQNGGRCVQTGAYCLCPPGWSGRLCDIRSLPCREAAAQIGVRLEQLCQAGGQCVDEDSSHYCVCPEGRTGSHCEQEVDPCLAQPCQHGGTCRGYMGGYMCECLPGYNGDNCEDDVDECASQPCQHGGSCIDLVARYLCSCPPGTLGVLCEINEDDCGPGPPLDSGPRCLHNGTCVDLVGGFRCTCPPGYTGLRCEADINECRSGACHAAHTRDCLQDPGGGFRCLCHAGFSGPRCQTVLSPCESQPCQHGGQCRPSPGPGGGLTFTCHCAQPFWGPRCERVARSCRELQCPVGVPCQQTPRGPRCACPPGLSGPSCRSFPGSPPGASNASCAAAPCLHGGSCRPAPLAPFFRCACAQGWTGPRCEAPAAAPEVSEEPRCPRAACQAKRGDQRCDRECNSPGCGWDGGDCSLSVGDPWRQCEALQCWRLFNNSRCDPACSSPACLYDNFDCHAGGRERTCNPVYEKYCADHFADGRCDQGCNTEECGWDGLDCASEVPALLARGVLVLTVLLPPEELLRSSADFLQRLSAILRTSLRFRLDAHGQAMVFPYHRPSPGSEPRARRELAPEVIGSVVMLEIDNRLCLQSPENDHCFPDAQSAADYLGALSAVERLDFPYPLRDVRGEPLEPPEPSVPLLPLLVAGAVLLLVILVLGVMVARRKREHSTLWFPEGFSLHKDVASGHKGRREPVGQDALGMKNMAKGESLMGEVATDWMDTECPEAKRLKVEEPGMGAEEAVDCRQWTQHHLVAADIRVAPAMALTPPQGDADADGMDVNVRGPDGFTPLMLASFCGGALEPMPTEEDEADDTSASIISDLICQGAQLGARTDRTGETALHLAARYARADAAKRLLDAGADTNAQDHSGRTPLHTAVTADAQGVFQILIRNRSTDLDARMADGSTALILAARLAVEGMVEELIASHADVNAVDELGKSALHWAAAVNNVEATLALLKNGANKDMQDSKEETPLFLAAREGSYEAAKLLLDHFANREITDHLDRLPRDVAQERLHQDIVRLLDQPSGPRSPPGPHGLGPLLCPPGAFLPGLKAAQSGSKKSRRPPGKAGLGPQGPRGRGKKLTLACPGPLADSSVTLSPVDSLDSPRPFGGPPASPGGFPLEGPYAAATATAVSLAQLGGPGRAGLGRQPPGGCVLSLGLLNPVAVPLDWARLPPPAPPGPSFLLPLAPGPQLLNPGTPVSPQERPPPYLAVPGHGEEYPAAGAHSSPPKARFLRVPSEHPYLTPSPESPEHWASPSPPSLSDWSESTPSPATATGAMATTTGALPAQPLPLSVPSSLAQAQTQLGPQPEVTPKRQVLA

[10] = small-molecule microarray binders of probe aEGFR, primary screen, biochemical, biotinylated probe, 635/667 nm fluorescence (AID 1097); conditions: higher = more signal;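 also: probe is a biotinylated anti-EGFR antibody binding compounds printed on slides; score combines fluorescence near 667 nm and signal to noise of each spot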
[11] = tested on: Plasmodium falciparum Sir2 (PF13_0152, Sir2A); test: pfSir2 binders on small-molecule microarrays, primary screen, biochemical, small-molecule microarray, 635 nm fluorescence (AID 1098); conditions: small-molecule microarray binding, fluorescence 635 nm; higher = more signal;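 also: score merges spot fluorescence intensity with its signal-to-noise ratio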
[12] = small-molecule microarray binders of probe aDKK1, primary screen, biochemical, biotinylated probe, 635/667 nm fluorescence (AID 1099); conditions: higher = more signal;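 also: score merges 667nm spot fluorescence with signal to noise across triplicate slides; reference of the scale not given here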
[13] = small-molecule microarray binders of probe aCHRDL2, primary screen, biochemical, biotinylated probe, 635/667 nm fluorescence (AID 1100); conditions: higher = more signal
[14] = splicing luciferase reporter signal modulators, primary screen, spliceosome inhibition project, cell-based, HEK293, splice +/- reporter (AID 1101); conditions: luminescence, 24 h, higher = more signal, called active from +8 up or from −8 down;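 also: HEK293 cells carrying a splicing-competent luciferase reporter gene; test concentration not given here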
[15] = molecular target: Fibroblast growth factor 10 (Homo sapiens) (UniProt O15520); test: FGF10 binders on small-molecule microarrays, primary screen, biochemical, small-molecule microarray, 635 nm fluorescence (AID 1102); conditions: FGF10 binding, fluorescence 635 nm, higher = more signal
Fibroblast growth factor 10 (Homo sapiens), sequence (O15520 whole entry, looked up): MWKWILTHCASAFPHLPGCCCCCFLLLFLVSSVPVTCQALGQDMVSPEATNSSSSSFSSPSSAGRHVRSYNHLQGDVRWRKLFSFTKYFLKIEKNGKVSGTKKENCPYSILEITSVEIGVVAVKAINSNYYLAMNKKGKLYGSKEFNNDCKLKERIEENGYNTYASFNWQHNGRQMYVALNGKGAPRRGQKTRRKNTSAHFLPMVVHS

[16] = tested on: glycogen synthase kinase-3 (GSK3A per assay name; protocol says GSK3B); test: GSK3 binders on small-molecule microarrays, primary screen, biochemical, small-molecule microarray, 635 nm fluorescence, GSK3A (AID 1103); conditions: small-molecule microarray binding, fluorescence 635 nm; higher = more signal; also: the record names both GSK3A and GSK3B
[17] = molecular target: Epidermal growth factor receptor (Homo sapiens) (UniProt P00533); test: EGFR binders on small-molecule microarrays, primary screen, biochemical, small-molecule microarray, 635 nm fluorescence (AID 1104); conditions: EGFR binding, higher = more signal;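 also: score merges 667 nm emission intensity with spot signal to noise over triplicate slides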
Epidermal growth factor receptor (Homo sapiens), sequence (P00533 whole entry, looked up): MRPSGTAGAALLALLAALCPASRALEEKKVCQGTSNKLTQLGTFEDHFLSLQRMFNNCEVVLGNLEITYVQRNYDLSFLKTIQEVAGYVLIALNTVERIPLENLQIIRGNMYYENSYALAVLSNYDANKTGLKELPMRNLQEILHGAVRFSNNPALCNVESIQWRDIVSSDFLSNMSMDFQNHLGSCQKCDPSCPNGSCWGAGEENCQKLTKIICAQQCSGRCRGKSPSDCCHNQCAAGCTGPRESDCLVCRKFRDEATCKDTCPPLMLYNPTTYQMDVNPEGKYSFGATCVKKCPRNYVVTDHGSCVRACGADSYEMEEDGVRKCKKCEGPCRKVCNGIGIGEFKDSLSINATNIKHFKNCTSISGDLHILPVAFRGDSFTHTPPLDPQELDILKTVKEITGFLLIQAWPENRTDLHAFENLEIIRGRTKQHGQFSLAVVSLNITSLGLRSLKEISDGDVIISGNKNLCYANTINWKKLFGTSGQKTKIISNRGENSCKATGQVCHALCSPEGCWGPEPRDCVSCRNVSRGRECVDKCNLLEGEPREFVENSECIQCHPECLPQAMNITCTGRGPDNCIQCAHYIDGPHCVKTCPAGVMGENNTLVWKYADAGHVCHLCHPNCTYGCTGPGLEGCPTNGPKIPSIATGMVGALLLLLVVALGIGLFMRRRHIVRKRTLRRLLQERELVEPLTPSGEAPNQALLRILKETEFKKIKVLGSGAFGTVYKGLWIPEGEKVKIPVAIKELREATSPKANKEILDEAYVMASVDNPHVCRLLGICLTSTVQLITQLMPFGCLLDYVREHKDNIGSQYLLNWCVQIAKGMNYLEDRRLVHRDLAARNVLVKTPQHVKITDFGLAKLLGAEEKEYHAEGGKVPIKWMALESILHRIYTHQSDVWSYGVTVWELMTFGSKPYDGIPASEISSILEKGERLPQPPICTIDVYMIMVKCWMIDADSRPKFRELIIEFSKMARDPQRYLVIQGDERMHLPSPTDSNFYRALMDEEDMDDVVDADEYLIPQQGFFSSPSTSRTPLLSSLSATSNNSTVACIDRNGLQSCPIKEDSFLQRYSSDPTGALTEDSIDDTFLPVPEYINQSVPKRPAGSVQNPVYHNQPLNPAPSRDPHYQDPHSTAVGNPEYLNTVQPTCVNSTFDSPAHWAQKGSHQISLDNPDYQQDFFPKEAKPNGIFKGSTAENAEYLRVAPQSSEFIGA

[18] = molecular target: Follistatin-related protein 3 (Homo sapiens) (UniProt O95633); test: FSTL3 binders on small-molecule microarrays, primary screen, biochemical, small-molecule microarray, 635 nm fluorescence (AID 1105); conditions: FSTL3 binding, higher = more signal;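 also: score merges emission near 667 nm and signal to noise per printed spot across three slides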
Follistatin-related protein 3 (Homo sapiens), sequence (O95633 whole entry, looked up): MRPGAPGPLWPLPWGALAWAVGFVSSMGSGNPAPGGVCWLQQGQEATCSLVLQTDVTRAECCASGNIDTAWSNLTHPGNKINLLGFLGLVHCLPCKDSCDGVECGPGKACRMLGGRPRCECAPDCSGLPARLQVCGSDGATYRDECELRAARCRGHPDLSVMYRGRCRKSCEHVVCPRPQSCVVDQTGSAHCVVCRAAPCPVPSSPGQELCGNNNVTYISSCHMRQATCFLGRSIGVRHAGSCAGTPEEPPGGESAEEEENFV

[19] = molecular target: Dickkopf-related protein 1 (Homo sapiens) (UniProt O94907); test: DKK1 binders on small-molecule microarrays, primary screen, biochemical, small-molecule microarray, 635 nm fluorescence scan (AID 1106); conditions: DKK1 binding, higher = more signal;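 also: score merges emission near 667 nm with signal to noise over three replicate slides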
Dickkopf-related protein 1 (Homo sapiens), sequence (O94907 whole entry, looked up): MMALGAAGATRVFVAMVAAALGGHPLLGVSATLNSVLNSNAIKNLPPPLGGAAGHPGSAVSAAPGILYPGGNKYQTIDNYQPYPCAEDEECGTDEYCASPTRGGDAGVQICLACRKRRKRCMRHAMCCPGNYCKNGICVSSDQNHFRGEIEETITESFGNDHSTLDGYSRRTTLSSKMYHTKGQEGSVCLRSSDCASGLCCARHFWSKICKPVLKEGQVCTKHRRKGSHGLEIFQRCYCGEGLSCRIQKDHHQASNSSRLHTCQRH

[20] = tested on: Inhibin beta A chain (activin A); test: INHBA (activin A) binders on microarrays, primary screen, biochemical, small-molecule microarray, 635 nm fluorescence scan (AID 1107); conditions: small-molecule microarray binding, higher = more signal;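 also: mouse activin A protein probed at 4.33 µg/mL on printed slides; score merges bound-protein fluorescence near 667 nm with spot signal-to-noise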

| SMILES | composite z-score [1] | z-score [2] | z-score [3] | z-score [4] | composite z-score [5] | z-score [6] | composite z-score [7] | composite z-score [8] | composite z-score [9] | composite z-score [10] | composite z-score [11] | composite z-score [12] | composite z-score [13] | z-score [14] | composite z-score [15] | composite z-score [16] | composite z-score [17] | composite z-score [18] | composite z-score [19] | composite z-score [20] |
| --- | --- | --- | --- | --- | --- | --- | --- | --- | --- | --- | --- | --- | --- | --- | --- | --- | --- | --- | --- | --- |
| C=C(CCCC)/C(=C/C[C@H](OC(C)=O)c1ccc(OCCO)cc1)c1cnc2ccccc2c1 | 1.53 | -1.1 (inactive) | -1.83 (inactive) | -0.434 (inactive) | 1.92 | 1 (inactive) | -0.138 | 1.04 | 0.727 | -0.0824 | 0.641 | -0.182 | -0.0866 | 0.299 (inactive) | 0.672 | 0.209 | 0.384 | 1.12 | 0.446 | 1.53 |
| C=CCOC(=O)[C@H]1[C@@H]2C(=O)O[C@@H](c3ccccc3)[C@@H](c3ccccc3)N2[C@@H](c2ccc(OCCOC(=O)[C@H]3C[C@H]4C(=O)N[C@@H](CCCCN(C)C)C(=O)N4[C@H]3c3cccc(OCCO)c3)cc2)[C@]12C(=O)Nc1ccc(I)cc12 | 1.54 | 1.71 (inactive) | -1.05 (inactive) | 1.71 (inactive) | 2.84 | -1.36 (inactive) | -0.129 | 1.67 | 1.06 | -0.15 | 0.79 | -0.267 | -0.254 | 1.52 (inactive) | 1.32 | 1.16 | 0.527 | 1.46 | 1.07 | 1.11 |
| CO[C@H]1O[C@H](CO)[C@@H](OC(=O)Nc2ccccc2)[C@@H]2OC(=O)[C@@H](Cc3ccc4ccccc4c3)C/C=C/C[C@H](Cc3ccc4ccccc4c3)C(=O)O[C@@H]12 | 1.47 | -1.38 (inactive) | -1.57 (inactive) | 1.55 (inactive) | 2.35 | 2.64 (inactive) | -0.0403 | 0.369 | 0.977 | -0.0449 | 1.08 | 0.134 | 0.402 | -0.916 (inactive) | 1.08 | 0.899 | 0.204 | 0.531 | -0.112 | 0.962 |
| CN(C)CCCCCCNC(=O)[C@@H]1C[C@@H]2C(=O)N[C@@H](CCCC[N+](C)(C)C)C(=O)N2[C@@H]1c1ccc(O)cc1 | 0.821 | -0.581 (inactive) | -0.689 (inactive) | -0.414 (inactive) | 0.219 | -0.227 (inactive) | -0.0907 | 0.576 | 0.0475 | -0.221 | 0.626 | -0.0429 | -0.397 | -0.0575 (inactive) | 0.421 | 0.467 | -0.144 | 0.0663 | 1.61 | -0.181 |
| C=CC[C@@]1(C(=O)N2CCCCC2)N=C(c2ccc(OCCCO)cc2)O[C@@H]1c1ccccc1N=[N+]=[N-] | 1.54 | -0.989 (inactive) | -0.577 (inactive) | 1.13 (inactive) | 3.23 | 1.07 (inactive) | 0.286 | 0.564 | 1.13 | 0.14 | 0.763 | 1.19 | 1.07 | -0.212 (inactive) | 0.925 | 0.742 | 0.249 | 0.657 | -0.0197 | 1.03 |
| COc1ccc(NC(=O)O[C@H]2[C@H](OC(=O)c3cc4ccccc4[nH]3)[C@@H](OC(=O)c3cc4ccccc4[nH]3)[C@@H](OC)O[C@@H]2CO)cc1 | 0.496 | -1.68 (inactive) | -0.519 (inactive) | 0.611 (inactive) | 1.54 | 0.593 (inactive) | -0.007 | 0.21 | 0.475 | -0.0409 | 1.24 | -0.0147 | 0.358 | -1.07 (inactive) | 0.523 | 0.212 | -0.245 | 0.448 | -0.011 | 0.287 |
| CN1C(=O)C2C=CC(C(O)C=Cc3ccc([N+](=O)[O-])cc3)N(Nc3ccccc3)C2C1=O (stereo not given) | 1.51 | -0.131 (inactive) | -1.18 (inactive) | -0.656 (inactive) | 1.62 | -1.35 (inactive) | 0.0849 | 0.577 | 1.12 | -0.0372 | 0.967 | 0.0403 | -0.175 | 1.21 (inactive) | 0.718 | 1.15 | 0.692 | 1.06 | 0.587 | 1.02 |
| O=c1cccc(-c2ccccc2Cl)o1 | 0.023 | -0.871 (inactive) | -0.463 (inactive) | 2.12 (inactive) | 0.551 | -0.252 (inactive) | -0.127 | 0.466 | -0.691 | -0.139 | -0.462 | -0.0639 | -0.456 | 0.477 (inactive) | 0.425 | 0.0083 | 0.0031 | -0.0893 | 0.157 | 0.747 |
| NCCCCCNC(=O)[C@H]1C[C@H]2C(=O)N[C@@H](Cc3ccccc3)C(=O)N2[C@H]1c1cccc(OCCO)c1 | 0.788 | 0.693 (inactive) | -1.42 (inactive) | -0.763 (inactive) | 1.6 | 0.631 (inactive) | 0.662 | -0.0079 | 0.478 | 0.0115 | 0.0864 | 1.15 | 0.942 | -0.365 (inactive) | -0.0314 | 0.213 | 0.0441 | 0.6 | 0.4 | 1.34 |
| COc1ccc(C(=O)Nc2cccc(CN3C(=O)[C@]4(O[C@H](CCn5cc(CCO)nn5)[C@@H]([Si](C)(C)c5ccc(OC)cc5)[C@@H]4C)c4ccccc43)c2)cc1 | 1.06 | 0.901 (inactive) | -14.9 (active) | 1.15 (inactive) | 1.2 | 0.506 (inactive) | 0.143 | 0.367 | 0.556 | 0.0848 | 0.83 | 0.601 | 0.127 | 2.05 (inactive) | 0.17 | 0.495 | 0.529 | 1.01 | 0.201 | 1.55 |
